ADAM17 inh = ADAM17 inhibition, QFRET primary screen. P78536. recombinant ADAM17, EDANS/DABCYL FRET peptide cleavage. inhibition, % at 6.95 µM. 0.83% of 370,000 active. AID 720648;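 active means inhibition above the mean of compounds lying between control limits plus 3 SD, set per campaign, cut at about 8.5% in these data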;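 further: 0% = DMSO-only wells as the low control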
FAS-TE inh = FAS thioesterase (human) inhibition. P49327. recombinant FAS-TE, OMFH fluorogenic substrate, fluorescence endpoint. inhibition, % at 15 µM. 0.67% of 360,000 active;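 active means compounds whose normalised, plate-corrected inhibition of enzyme fluorescence in the single-dose primary screen is 50% or more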;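 further: 0% = DMSO with enzyme and 100% = substrate without enzyme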
NR3A LBD binder = modulators (binders) of human NR3A ligand-binding domain. NR3A LBD differential scanning fluorimetry, Tm shift; 0% = protein alone, 100% = glycine-bound protein. 2.5% of 340,000 active. Tm shift relative to glycine control, % at 25 µM;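 active means melting temperature shift of at least 10% of the positive control shift, at one fixed dose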
ADAM10 inh = inhibitors of human ADAM10; recombinant ADAM10, EDANS/DABCYL FRET peptide cleavage, 3 h; inhibition, % at 7 µM; 0.62% of 370,000 active; AID 720582;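 active means inhibition above a per-campaign cutoff equal to the mean of compounds falling between control-based bounds plus 3 SD, cut at about 20% in these data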;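 further: 0% = DMSO wells while the 100% control is not disclosed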
sPLA2-III inh = Inhibits HGIII-sPLA2 liposome hydrolysis, primary screen; Q9NZ20; QFRET BODIPY PC-A2 liposome hydrolysis, fluorescence; 0.56% of 370,000 active; inhibition, % at 12.2 µM; AID 743126;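 active means inhibition above mean plus 3 SD of compounds lying within the high and low control bounds, cut at about 19% in these data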;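 further: 0% = median of test compound wells and 100% = no enzyme DMSO wells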
* hit, by the source's call; . = no result shown. This is a sample that favours compounds with a hit; in the whole collection about 4.3% have one here.

SMILES	ADAM17 inh	FAS-TE inh	NR3A LBD binder	ADAM10 inh	sPLA2-III inh
O=C(Nc1ccc(S(=O)(=O)N2CCOCC2)cc1)c1cccc(Br)c1	7	12	31*	8	-9
CC(=O)c1cc(-c2cc(C(=O)O)cc([N+](=O)[O-])c2)c(=O)n2c1CCC2	3	.	.	0	1
CCC(=O)N1CCc2cc(Br)cc(S(=O)(=O)CC(=O)OC)c21	.	-7	14*	.	.
O=C(C1CC1)n1ccc2ccc(-c3ccc4ccn(Cc5ccccc5)c4c3)cc21	-9	.	.	-9	5
CCCC1S/C(=N/N=C/c2ccc(OC)cc2)N(Cc2ccccc2)C1=O (configuration not stated)	-2	27	10*	5	-1
Cc1ccc(C(C(=O)NC2CCCC2)N(C(=O)CNC(=O)c2cccs2)c2cccnc2)o1 (configuration not stated)	-1	-1	0	-2	1
C=CCN1[C@H](C)COc2cccc(F)c2S1(=O)=O	-5	.	.	2	14
O=C(N/N=C/c1ccc([N+](=O)[O-])cc1)c1ccc(COc2ccccc2-c2ccccc2)cc1	0	24	16*	14	-5
COc1cccc(NC(=O)Nc2cc(C)ccc2OC)c1	6	4	-4	-4	-1
O=C(Nc1cccc(C(F)(F)F)c1)NC1CCN(S(=O)(=O)c2ccc(F)cc2)CC1	-3	10	19*	-3	-14
C[C@H](O)[C@@H]1C(=O)N2CCc3c([nH]c4c(-c5ccccc5)cccc34)[C@@H]2C[C@@H]1N(C)C(=O)c1ccccc1F	-3	.	.	-17	-49
CC(C)CNC(=O)OCc1cn(Cc2cc(F)ccc2F)nn1	-7	.	.	-4	6
Cn1nc(C(C)(C)C)cc1C(=O)NCC1CCN(C(=O)C(=O)c2cc3ccccc3o2)CC1	0	.	.	0	-5
COc1cccc(NC(=O)Nc2c(-c3ccc(C)cc3)nc3ncccn23)c1	-66	.	.	-259	3
Oc1ccccc1C1NN=C(c2ccccc2)S1 (configuration not stated)	-3	6	19*	-7	-4
O=C(Nc1ccc2c(c1)oc1ccccc12)c1ccncc1	-31	-5	15*	-125	3
CCNc1nc(Cl)nc(-c2cn(-c3ccccc3)c3ccccc23)n1	-20	0	12*	-46	1
COc1cc(C(C(=O)NC2CCCCC2)N(C(=O)Cc2c[nH]c3ccccc23)c2ccc(C)cc2)cc(OC)c1OC (configuration not stated)	5	14	26*	14	-102
CN1CCN(CC(=O)Nc2nc(-c3ccccc3)cs2)CC1	-3	-11	13*	4	3
Cc1c(C(=O)Nc2ccc(C(F)(F)F)cc2)sc2ncn(CC(=O)N3CCN(c4ccccn4)CC3)c(=O)c12	-5	19	23*	-6	-4
Cc1cc(C)c(OC2(c3ccccc3)OC(=O)c3ccccc32)c(C)c1 (configuration not stated)	-4	24	16*	5	-6
O=C(OCC#CCSc1nnc(-c2cccc3ccccc23)o1)c1ccccc1	-4	.	.	-81	3
c1ccc2nc(N3CCCC3)c(N3CCCC3)nc2c1	-6	10	11*	-24	4
Cc1sc(NC(=O)Cc2ccc3c(c2)OCO3)nc1-c1ccc2c(c1)CCN2C(=O)c1ccc(F)cc1	2	15	0	6	-17
C=CC[C@]12C[C@@]3(O[C@H](C4CCCCC4)N=C3C[C@H](c3ccc(OC)cc3)[C@H]1C)N(Cc1ccncc1)C2=O	0	.	.	-9	-11
O=C(Nc1ccc(NC(=O)c2ccc3c(c2)OCCO3)cc1)c1ccccc1	-4	1	12*	-5	8
Cc1cccc(C)c1NC(=O)[C@@H]1CC(=O)O[C@@H]1c1ccccc1	0	.	.	-4	3
CCOC(=O)[C@H]1[C@H]2COc3ccc(C)cc3[C@@H]2N2C(=O)CN(Cc3ccc(C)cc3)C(=O)[C@@]12C	1	4	-2	2	-5
O=C(N/N=C/c1ccc(Cl)c([N+](=O)[O-])c1)c1ccc2nc[nH]c2c1	-1	16	13*	5	-10
Cc1ccc2nc(NC(=S)NC(=O)c3ccc(OC(C)C)cc3)sc2c1	-7	4	0	1	10
